Experimental data published in PubChem BioAssay (EPA / NIEHS).
“And” between values parts separate entries of the source, which are not always exact repeats. Equal entries are not always repeated. The source made the active and inactive calls. The calls were made as follows: active = hit-call score of the fitted dose curve at least 0.9, where 1 is the maximum; inactive = score below 0.9.

Test: ATG_ISRE_CIS: Attagene CIS-FACTORIAL HepG2 Assay for human Interferon Regulatory Factor 1 (IRF1) binding to an Interferon-Stimulated Response Element (ISRE) (AID 2282948)
Conditions: HepG2 ISRE cis-reporter (Attagene), mRNA transcription readout; actives raise or lower the signal
Outline: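 Uses HepG2 liver cells transfected with cis-regulated reporters and measures mRNA 24 h post-dosing through RT-PCR, primer-extension labelling and capillary electrophoresis, with DMSO as negative control.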
In the case of `c1ccc2c(c1)CCC2`, the outcome is reported as “inactive”.
In the case of `CC(C)(C)c1ccc(O)c(O)c1`, the outcome is reported as “inactive”.
In the case of `CN(Cc1cnc2nc(N)nc(N)c2n1)c1ccc(C(=O)N[C@@H](CCC(=O)O)C(=O)O)cc1`, the outcome is reported as “inactive”.
In the case of `CCCCCCCCCCCC(=O)NCCCN(C)C`, the AC50 is reported as 16.9 µM (active).
For `O=C1c2ccc(O)c(O)c2C(=O)c2c(O)ccc(O)c21`, the outcome was “inactive”.
With `Cc1ccc(C(=O)c2ccccc2)cc1` the outcome was “inactive”.
With `Nc1ccc(O)c(C(=O)O)c1` the outcome was “inactive”.
With `CCCCc1oc2ccccc2c1C(=O)c1cc(I)c(OCCN(CC)CC)c(I)c1` the outcome was “inactive”.
For `O=C(O)C(F)(F)OC(F)(F)C(F)(F)OC(F)(F)C(F)(F)OC(F)(F)C(F)(F)C(F)(F)C(F)(F)F`, the AC50 was 24.6 µM (active) and 26 µM (active).
For `CC[N+](CC)(CC)Cc1ccccc1`, the outcome was “inactive”.
For `O=C1Cc2ccccc2N1c1c(Cl)cccc1Cl`, the outcome was “inactive”.
With `CN(C)c1ccc(C(=C2C=CC(=[N+](C)C)C=C2)c2ccccc2)cc1` the AC50 was 1.34 µM (active) and 1.85 µM (active).
In the case of `CCCCC(CC)C(=O)OCCOCCOCCOCCOC(=O)C(CC)CCCC` (stereo not given), the outcome is reported as “inactive”.
For `c1cnc2c(c1)ccc1cccnc12`, the AC50 was 7.67 µM (active) and 7.15 µM (active).
For `CN(C)CCOC(c1ccccc1)c1ccccc1`, the AC50 was 100 µM (active).
In the case of `C[C@]12CC[C@@H]3c4ccc(O)cc4CC[C@H]3[C@@H]1CC[C@@H]2OC(=O)CCC1CCCC1`, the outcome is reported as “inactive”.
With `Cc1cc(=O)oc2cc(O)ccc12` the outcome was “inactive”.
With `FC(OC(F)(F)C(F)(F)C(F)(F)F)C(F)(F)F` (stereo not given) the outcome was “inactive”.
In the case of `COCN(COC)c1nc(N(COC)COC)nc(N(COC)COC)n1`, the outcome is reported as “inactive”.
With `CC=O` the outcome was “inactive”.
For `CCCCCCCCCCCCCCC`, the outcome was “inactive”.
For `Cc1ccccc1C(OCCN(C)C)c1ccccc1` (stereo not given), the outcome was “inactive”.
With `CC(=O)Nc1ccc(O)cc1` the outcome was “inactive”.
With `CC(C)CCOCCC(C)C` the outcome was “inactive”.
In the case of `CCc1ccccc1O`, the outcome is reported as “inactive”.
For `O=P(O)(O)CCC(F)(F)C(F)(F)C(F)(F)C(F)(F)C(F)(F)C(F)(F)F`, the outcome was “inactive”.
With `Nc1ccn([C@@H]2O[C@H](CO)[C@@H](O)C2O)c(=O)n1` (stereo not given in full) the outcome was “inactive”.
For `O=C(CCCN1CCC(O)(c2ccc(Cl)cc2)CC1)c1ccc(F)cc1`, the outcome was “inactive”.
For `CC1=NN(c2ccccc2)C(=O)C1`, the outcome was “inactive”.
For `O=S(=O)(c1ccc(OCc2ccccc2)cc1)c1ccccc1O`, the AC50 was 48.7 µM (active).
For `Cc1ccc(S(=O)(=O)O)cc1`, the outcome was “inactive”.
In the case of `Cc1cc(Cc2cc(C)cc(C(C)(C)C)c2O)c(O)c(C(C)(C)C)c1`, the outcome is reported as “inactive”.
With `Cc1ccc(N=Nc2c(O)ccc3ccccc23)c(C)c1` the outcome was “inactive”.
With `O=C1OC(=O)c2cc(-c3ccc4c(c3)C(=O)OC4=O)ccc21` the outcome was “inactive”.
In the case of `O=C1c2ccccc2C(=O)c2c(O)c(O)cc(O)c21`, the outcome is reported as “inactive”.
For `CCC(=O)O`, the outcome was “inactive”.

Test: ATG_M_32_CIS: Attagene CIS-FACTORIAL HepG2 Assay for M32 Transcription Factor (Internal Marker) (AID 2282949);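 also: background control marker of the multiplexed CIS panel rather than a real target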
Conditions: HepG2 Attagene cis-factorial M32 reporter, mRNA; actives raise or lower the signal
Outline: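 HepG2 human liver cells transiently transfected with cis-promoter-driven multiple reporter transcription units, dosed 24 h. Reporter mRNA quantified by RT-PCR, FAM-labelled primer extension, HpaI digest and capillary electrophoresis; bidirectional fit versus DMSO baseline.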
With `CN(Cc1cnc2nc(N)nc(N)c2n1)c1ccc(C(=O)N[C@@H](CCC(=O)O)C(=O)O)cc1` the outcome was “inactive”.
In the case of `CN(C)c1ccc(C(=C2C=CC(=[N+](C)C)C=C2)c2ccccc2)cc1`, the outcome is reported as “inactive”.
For `c1cnc2c(c1)ccc1cccnc12`, the outcome was “inactive”.
For `Cc1ccccc1C(OCCN(C)C)c1ccccc1` (stereo not given), the outcome was “inactive”.
With `CC(=O)Nc1ccc(O)cc1` the outcome was “inactive”.
With `CC(C)C=O` the outcome was “inactive”.
For `Cc1ccc(S(=O)(=O)O)cc1`, the outcome was “inactive”.

Test: ATG_M_06_CIS: Attagene CIS-FACTORIAL HepG2 Assay for M06 Transcription Factor (Internal Marker) (AID 2282950)
Conditions: HepG2 Attagene CIS-FACTORIAL M06 internal marker reporter; actives raise or lower the signal
Outline: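 Measured 24 h post-dosing in transiently transfected HepG2 cells, this internal-marker endpoint reports reporter mRNA via RT-PCR with fluorescent primer extension and capillary electrophoresis. DMSO served as negative control and baseline for bidirectional fitting.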
With `c1ccc2c(c1)CCC2` the outcome was “inactive”.
In the case of `CC(C)(C)c1ccc(O)c(O)c1`, the outcome is reported as “inactive”.
For `CN(Cc1cnc2nc(N)nc(N)c2n1)c1ccc(C(=O)N[C@@H](CCC(=O)O)C(=O)O)cc1`, the outcome was “inactive”.
In the case of `CCCCCCCCCCCC(=O)NCCCN(C)C`, the outcome is reported as “inactive”.
In the case of `O=C1c2ccc(O)c(O)c2C(=O)c2c(O)ccc(O)c21`, the outcome is reported as “inactive”.
With `Cc1ccc(C(=O)c2ccccc2)cc1` the outcome was “inactive”.
For `Nc1ccc(O)c(C(=O)O)c1`, the outcome was “inactive”.
For `CCCCc1oc2ccccc2c1C(=O)c1cc(I)c(OCCN(CC)CC)c(I)c1`, the AC50 was 89.1 µM (active).
In the case of `O=C(O)C(F)(F)OC(F)(F)C(F)(F)OC(F)(F)C(F)(F)OC(F)(F)C(F)(F)C(F)(F)C(F)(F)F`, the outcome is reported as “inactive”.
With `CC[N+](CC)(CC)Cc1ccccc1` the outcome was “inactive”.
With `O=C1Cc2ccccc2N1c1c(Cl)cccc1Cl` the outcome was “inactive”.
For `CN(C)c1ccc(C(=C2C=CC(=[N+](C)C)C=C2)c2ccccc2)cc1`, the outcome was “inactive”.
In the case of `CCCCC(CC)C(=O)OCCOCCOCCOCCOC(=O)C(CC)CCCC` (stereo not given), the outcome is reported as “inactive”.
In the case of `c1cnc2c(c1)ccc1cccnc12`, the outcome is reported as “inactive”.
In the case of `CN(C)CCOC(c1ccccc1)c1ccccc1`, the outcome is reported as “inactive”.
For `C[C@]12CC[C@@H]3c4ccc(O)cc4CC[C@H]3[C@@H]1CC[C@@H]2OC(=O)CCC1CCCC1`, the outcome was “inactive”.
In the case of `Cc1cc(=O)oc2cc(O)ccc12`, the outcome is reported as “inactive”.
For `FC(OC(F)(F)C(F)(F)C(F)(F)F)C(F)(F)F` (stereo not given), the outcome was “inactive”.
For `COCN(COC)c1nc(N(COC)COC)nc(N(COC)COC)n1`, the outcome was “inactive”.
In the case of `CC=O`, the outcome is reported as “inactive”.
With `CCCCCCCCCCCCCCC` the outcome was “inactive”.
In the case of `Cc1ccccc1C(OCCN(C)C)c1ccccc1` (stereo not given), the outcome is reported as “inactive”.
With `CC(=O)Nc1ccc(O)cc1` the outcome was “inactive”.
With `CC(C)CCOCCC(C)C` the outcome was “inactive”.
In the case of `CCc1ccccc1O`, the outcome is reported as “inactive”.
In the case of `O=P(O)(O)CCC(F)(F)C(F)(F)C(F)(F)C(F)(F)C(F)(F)C(F)(F)F`, the outcome is reported as “inactive”.
For `Nc1ccn([C@@H]2O[C@H](CO)[C@@H](O)C2O)c(=O)n1` (stereo not given in full), the outcome was “inactive”.
In the case of `O=C(CCCN1CCC(O)(c2ccc(Cl)cc2)CC1)c1ccc(F)cc1`, the outcome is reported as “inactive”.
In the case of `CC1=NN(c2ccccc2)C(=O)C1`, the outcome is reported as “inactive”.
In the case of `O=S(=O)(c1ccc(OCc2ccccc2)cc1)c1ccccc1O`, the outcome is reported as “inactive”.
For `CC(C)C=O`, the outcome was “inactive”.
With `Cc1ccc(S(=O)(=O)O)cc1` the outcome was “inactive”.
For `Cc1cc(Cc2cc(C)cc(C(C)(C)C)c2O)c(O)c(C(C)(C)C)c1`, the outcome was “inactive”.
For `Cc1ccc(N=Nc2c(O)ccc3ccccc23)c(C)c1`, the outcome was “inactive”.
In the case of `O=C1OC(=O)c2cc(-c3ccc4c(c3)C(=O)OC4=O)ccc21`, the outcome is reported as “inactive”.
In the case of `O=C1c2ccccc2C(=O)c2c(O)c(O)cc(O)c21`, the outcome is reported as “inactive”.
With `CCC(=O)O` the outcome was “inactive”.
